Results reported in PubChem BioAssay (EPA / NIEHS).
The source made the active and inactive calls. How the source made its calls: active means hit-call score of the fitted dose curve at least 0.9, where 1 is the maximum; inactive means score below 0.9.

How the values were obtained:
Details in all cases: mRNA level, 48 h; actives raise or lower the signal
[1] = read-out: Peroxisomal acyl-coenzyme A oxidase 1 (ACOX1) gene, ACOX1 (gene 51); test: LTEA_HepaRG_ACOX1: Life Technologies and Expression Analysis (LTEA) Assay for Peroxisomal acyl-coenzyme A oxidase 1 (ACOX1) gene using HepaRG (AID 2283467)
Method in brief: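 Measured by qRT-PCR against three housekeeping genes: ACOX1 transcript change in human HepaRG cells after 48 h dosing. Concentrations ran up to 100 uM in half-log steps. Curves were fitted bidirectionally relative to 0.5% DMSO.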

[2] = read-out: Alkaline Phosphatase, Placental (ALPP) gene, ALPP (gene 250); test: LTEA_HepaRG_ALPP: Life Technologies and Expression Analysis (LTEA) Assay for Alkaline Phosphatase, Placental (ALPP) gene using HepaRG (AID 2283468);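 on AC50: differentiated human HepaRG liver cells in serum-free induction medium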
Method in brief: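 qRT-PCR readout of ALPP mRNA (Fluidigm TaqMan), normalized to ACTB/GAPDH/POLR2A, after 48 h chemical exposure of HepaRG cells; 8-point half-log series, top 100 uM, 0.5% DMSO vehicle. Bidirectional curve fit versus DMSO baseline.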

[3] = read-out: Bcl-2 (BAD) gene, BAD (gene 572); test: LTEA_HepaRG_BAD: Life Technologies and Expression Analysis (LTEA) Assay for Bcl-2 (BAD) gene using HepaRG (AID 2283469)
Method in brief: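 BAD transcript change, measured by qRT-PCR against three housekeeping genes and fitted in both directions relative to 0.5% DMSO, after 48 h chemical treatment of human HepaRG liver cells at concentrations up to 100 uM.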

[4] = read-out: Bcl-2 (BAX) gene, BAX (gene 581); test: LTEA_HepaRG_BAX: Life Technologies and Expression Analysis (LTEA) Assay for Bcl-2 (BAX) gene using HepaRG (AID 2283470)
Method in brief: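 HepaRG (human liver), 48 h exposure, duplicate wells. 8-pt curve, half-log from 100 uM, 0.5% DMSO. BAX transcript by TaqMan qRT-PCR; ACTB/GAPDH/POLR2A normalization; gain or loss vs DMSO baseline.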

[5] = read-out: adenosine kinase (ADK) gene, ADK (gene 132); test: LTEA_HepaRG_ADK: Life Technologies and Expression Analysis (LTEA) Assay for adenosine kinase (ADK) gene using HepaRG (AID 2283471)
Method in brief: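 Differentiated HepaRG cells dosed 48 h in serum-free induction medium, 0.5% DMSO vehicle, eight half-log concentrations from 100 uM, in duplicate. ADK mRNA by TaqMan qRT-PCR normalised to ACTB, GAPDH, POLR2A; bidirectional fit versus DMSO.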

[6] = read-out: Alpha-fetoprotein (AFP) gene, AFP (gene 174); test: LTEA_HepaRG_AFP: Life Technologies and Expression Analysis (LTEA) Assay for Alpha-fetoprotein (AFP) gene using HepaRG (AID 2283472)
Method in brief: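 HepaRG, single lot; 48 h post-plating -> serum-free induction medium; cpd 8-pt, 100 uM top, half-log, 0.5% DMSO, duplicate, 48 h. RNA -> qRT-PCR AFP, norm ACTB/GAPDH/POLR2A. Bidirectional fit vs DMSO.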

[7] = read-out: BCL2L11 (gene 10018); test: LTEA_HepaRG_BCL2L11: Life Technologies and Expression Analysis (LTEA) Assay for Bcl-2 (BCL2L11) gene using HepaRG (AID 2283473)
Method in brief: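 HepaRG, 48 h exposure, 8-pt half-log series from 100 uM in 0.5% DMSO, duplicates; qRT-PCR (Fluidigm TaqMan) for BCL2L11, housekeeping-normalized; bidirectional curve fit relative to DMSO baseline.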

[8] = read-out: Apolipoprotein A-V (APOA5) gene, APOA5 (gene 116519); test: LTEA_HepaRG_APOA5: Life Technologies and Expression Analysis (LTEA) Assay for Apolipoprotein A-V (APOA5) gene using HepaRG (AID 2283474)
Method in brief: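 HepaRG, 48 h chemical exposure in serum-free induction medium, 8-pt half-log series (top 100 uM), 0.5% DMSO vehicle, duplicates. Readout: APOA5 mRNA by qRT-PCR, housekeeping-normalized; bidirectional fit vs DMSO baseline.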

[9] = read-out: Apoptosis regulator Bcl-2 (Homo sapiens) (UniProt P10415); test: LTEA_HepaRG_BCL2: Life Technologies and Expression Analysis (LTEA) Assay for Bcl-2 gene using HepaRG (AID 2283475)
Method in brief: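 HepaRG, plated 48 h then switched to serum-free induction medium; dosed 48 h, 8 conc. (max 100 uM, half-log steps), duplicate, 0.5% DMSO. Lysis in RLT, RNA isolated, TaqMan qRT-PCR for BCL2; ACTB/GAPDH/POLR2A normalisation; bidirectional fit vs DMSO.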

[10] = read-out: Bcl-2 (BID) gene, BID (gene 637); test: LTEA_HepaRG_BID: Life Technologies and Expression Analysis (LTEA) Assay for Bcl-2 (BID) gene using HepaRG (AID 2283476)
Method in brief: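 Transcript levels of BID, measured by qRT-PCR and normalized to three housekeeping genes, were fitted bidirectionally against DMSO controls. Cells were HepaRG, dosed 48 h at up to 100 uM.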

[11] = read-out: Caspase-3 (Homo sapiens) (UniProt P42574); test: LTEA_HepaRG_CASP3: Life Technologies and Expression Analysis (LTEA) Assay for cysteine-aspartic acid protease (CASP3) using HepaRG (AID 2283477)
Method in brief: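 HepaRG, 48 h exposure, 8 conc. (top 100 uM, half-log steps, duplicate), 0.5% DMSO vehicle; qRT-PCR of CASP3 transcript, housekeeping-normalised (ACTB/GAPDH/POLR2A); bidirectional curve fit vs DMSO baseline.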

[12] = read-out: Cytochrome P450 (CYP24A1), CYP24A1 (gene 1591); test: LTEA_HepaRG_CYP24A1: Life Technologies and Expression Analysis (LTEA) Assay for Cytochrome P450 (CYP24A1) using HepaRG (AID 2283478)
Method in brief: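 qRT-PCR read-out: CYP24A1 transcript levels normalized to three housekeeping genes, bidirectional curve fits against 0.5% DMSO baseline. Human HepaRG cells treated 48 h with chemicals at eight concentrations from 100 uM in half-log steps.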

[13] = read-out: Cytochrome P450 (CYP1A2), CYP1A2 (gene 1544); test: LTEA_HepaRG_CYP1A2: Life Technologies and Expression Analysis (LTEA) Assay for Cytochrome P450 (CYP1A2) using HepaRG (AID 2283479)
Method in brief: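 HepaRG, 48 h exposure, top 100 uM, half-log 8-pt, 0.5% DMSO vehicle, duplicates. Readout: TaqMan qRT-PCR of CYP1A2 mRNA, housekeeping-normalized (ACTB/GAPDH/POLR2A). Gain/loss fit relative to DMSO baseline.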

[14] = read-out: cysteine-aspartic acid protease (CASP8), CASP8 (gene 841); test: LTEA_HepaRG_CASP8: Life Technologies and Expression Analysis (LTEA) Assay for cysteine-aspartic acid protease (CASP8) using HepaRG (AID 2283480)
Method in brief: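 HepaRG, 48 h exposure, duplicate wells; 8 conc, half-log from 100 uM, 0.5% DMSO. Serum-free induction medium. CASP8 mRNA by TaqMan qRT-PCR, norm. ACTB/GAPDH/POLR2A; gain/loss fitted vs DMSO.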

[15] = read-out: Cytochrome P450 (CYP2B6), CYP2B6 (gene 1555); test: LTEA_HepaRG_CYP2B6: Life Technologies and Expression Analysis (LTEA) Assay for Cytochrome P450 (CYP2B6) using HepaRG (AID 2283481)
Method in brief: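 Read-out is CYP2B6 mRNA by TaqMan qRT-PCR, normalized to three housekeeping genes and fitted bidirectionally against 0.5% DMSO baseline. Human HepaRG cells received test chemicals for 48 h, top concentration 100 uM, half-log dilutions.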

[16] = read-out: Cytochrome P450 2C19 (Homo sapiens) (UniProt P33261); test: LTEA_HepaRG_CYP2C19: Life Technologies and Expression Analysis (LTEA) Assay for CYP2C19 using HepaRG (AID 2283482)
Method in brief: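 HepaRG, 48 h chemical exposure, 8-pt half-log series from 100 uM in 0.5% DMSO, duplicates. Readout: CYP2C19 mRNA by TaqMan qRT-PCR, housekeeping-normalized. Bidirectional fit vs DMSO baseline; phenobarbital 1mM as induction control.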

[17] = read-out: CYP2C8 (gene 1558); test: LTEA_HepaRG_CYP2C8: Life Technologies and Expression Analysis (LTEA) Assay for CYP2C8 using HepaRG (AID 2283483)
Method in brief: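 CYP2C8 mRNA induction or loss, by qRT-PCR normalized to ACTB/GAPDH/POLR2A, is read in HepaRG cells after 48 h treatment. Concentrations run from 100 uM down in half-log dilutions, with 0.5% DMSO as vehicle and baseline.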

[18] = read-out: CYP2C9 (gene 1559); test: LTEA_HepaRG_CYP2C9: Life Technologies and Expression Analysis (LTEA) Assay for CYP2C9 using HepaRG (AID 2283484)
Method in brief: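 Cells plated 48 h, switched to serum-free induction medium, then treated in duplicate for 48 h at eight concentrations (max 100 uM, 0.5% DMSO). RNA then analysed by qRT-PCR for CYP2C9; curves fitted in both directions relative to DMSO.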

[19] = read-out: CYP2E1 (gene 1571); test: LTEA_HepaRG_CYP2E1: Life Technologies and Expression Analysis (LTEA) Assay for CYP2E1 using HepaRG (AID 2283485)
Method in brief: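 Human liver line HepaRG, plated 48 h, then serum-free induction medium + chemical x 48 h; 8-pt CRC from 100 uM, half-log, 0.5% DMSO, n=2. Readout: CYP2E1 mRNA qRT-PCR vs ACTB/GAPDH/POLR2A; bidirectional fit vs DMSO.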

[20] = read-out: ATP-citrate lyase (ACLY), ACLY (gene 47); test: LTEA_HepaRG_ACLY: Life Technologies and Expression Analysis (LTEA) Assay for ATP-citrate lyase (ACLY) using HepaRG (AID 2283466)
Method in brief: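 HepaRG, 48 h exposure, 8-pt half-log dilutions (top 100 uM), 0.5% DMSO. Readout: ACLY mRNA, TaqMan qRT-PCR, housekeeping-normalized (ACTB/GAPDH/POLR2A). Bidirectional curve fit vs DMSO.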

Measured: AC50

Sequence of Cytochrome P450 2C19 (Homo sapiens) (P33261 whole entry, looked up): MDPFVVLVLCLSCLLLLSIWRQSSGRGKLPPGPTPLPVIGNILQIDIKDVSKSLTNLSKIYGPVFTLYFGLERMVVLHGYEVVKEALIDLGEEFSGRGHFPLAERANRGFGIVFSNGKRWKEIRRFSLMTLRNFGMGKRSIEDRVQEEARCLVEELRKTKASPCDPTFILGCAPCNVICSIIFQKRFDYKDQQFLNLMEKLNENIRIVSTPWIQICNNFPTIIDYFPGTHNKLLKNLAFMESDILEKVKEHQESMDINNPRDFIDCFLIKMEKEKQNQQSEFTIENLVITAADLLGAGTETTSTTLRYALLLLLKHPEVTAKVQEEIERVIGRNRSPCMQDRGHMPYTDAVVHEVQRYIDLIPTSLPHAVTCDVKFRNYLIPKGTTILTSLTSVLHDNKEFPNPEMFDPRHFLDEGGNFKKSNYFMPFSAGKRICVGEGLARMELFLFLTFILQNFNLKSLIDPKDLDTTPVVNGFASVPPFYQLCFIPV
Sequence of Apoptosis regulator Bcl-2 (Homo sapiens) (P10415 whole entry, looked up): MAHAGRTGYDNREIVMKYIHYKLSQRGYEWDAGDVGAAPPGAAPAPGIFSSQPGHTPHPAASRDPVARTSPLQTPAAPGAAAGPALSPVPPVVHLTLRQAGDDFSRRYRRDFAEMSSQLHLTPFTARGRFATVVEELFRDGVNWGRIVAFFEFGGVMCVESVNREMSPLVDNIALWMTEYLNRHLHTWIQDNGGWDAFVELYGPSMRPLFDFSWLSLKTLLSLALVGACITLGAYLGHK
Sequence of Caspase-3 (Homo sapiens) (P42574 whole entry, looked up): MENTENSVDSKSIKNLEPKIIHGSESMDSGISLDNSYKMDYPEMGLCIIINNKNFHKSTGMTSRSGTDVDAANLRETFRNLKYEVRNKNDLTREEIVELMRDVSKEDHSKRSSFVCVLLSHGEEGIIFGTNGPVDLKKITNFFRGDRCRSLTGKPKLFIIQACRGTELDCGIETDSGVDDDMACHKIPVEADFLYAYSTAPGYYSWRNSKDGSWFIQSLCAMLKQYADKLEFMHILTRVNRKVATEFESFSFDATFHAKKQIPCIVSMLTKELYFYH

Clc1cc(Cl)c2c(c1)N=C1CCCCCN1C2
active: [6] 25 µM | [13] 2.21 µM | [15] 6.27 µM | [17] 6.18 µM | [19] 32.1 µM
not listed: [20]
inactive: all other assays above

Cc1cc2c(cc1C(F)(F)F)N(C(=O)Nc1ccc(Oc3cccnc3C)nc1)CC2
inactive: [20] | [3] | [4] | [9] | [11] | [12] | [16] | [17]
active: [1] 46 µM | [2] 15.8 µM | [5] 82.4 µM | [6] 19.9 µM | [7] 81.3 µM | [8] 78 µM | [10] 75 µM | [13] 2.31 µM | [14] 73.6 µM | [15] 12.2 µM | [18] 46 µM

CC(C)(c1cc(Br)c(O)c(Br)c1)c1cc(Br)c(O)c(Br)c1
active: [1] 89.1 µM | [4] 22.6 µM | [5] 92.5 µM | [15] 89.3 µM | [19] 85.6 µM
not listed: [11]
inactive: all other assays above

O=C(O)Cn1c(=O)n(Cc2ccc(Br)cc2F)c(=O)c2ccc(Cl)cc21
active: [15] 32.7 µM | [16] 13 µM | [17] 17 µM | [19] 25.8 µM
inactive: all other assays above

CCCCCCCCOC(=O)c1cc(O)c(O)c(O)c1
active: [13] 39.5 µM
not listed: [2]
inactive: all other assays above

C[C@]12CC[C@@H]3c4ccc(O)cc4CC[C@H]3[C@@H]1CC[C@H]2O
active: [2] 50 µM | [6] 75.7 µM | [8] 50 µM | [15] 1.19 µM | [16] 3.77 µM | [17] 1.46 µM | [19] 88.4 µM
inactive: all other assays above
